From PubChem BioAssay (NCATS)
Several values for one entry are separate records, joined by “and”; a condition that tells them apart may be missing. Identical values can stand only once. Records with an inconclusive call do not appear. Where a call stands in place of a potency, no number is given. Activity calls are given as the source filed them. Unless noted, calls follow the shape of the dose curve; as a rule, active = well fitted curve in the direction sought with a large enough effect; inconclusive = small, poorly fitted or top-dose-only effect, or another doubt; inactive = no such curve, though single readings can be large; an effect the other way counts as inactive or inconclusive.

Columns and labels:
[1] = Cell Viability - Jurkat (AID 426;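 active = dose-dependent loss of cell ATP signal giving a full or clear fitted curve, ranked by lower potency value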;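 also: potency is read from the fitted curve at half-maximal effect; cells exposed to compound for 40 hours at 37 °C before ATP read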); details: qHTS
Outline: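 Cytotoxicity taken as drop in cellular ATP (CellTiter-Glo luminescence, 20 min room temperature) after 40 hr, 37C treatment of 5000 Jurkat Clone E6-1 cells per well; concentration-response fitted with Hill equation for AC50.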

[2] = Cell Viability - Hek293 (AID 427;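 active = compounds whose dose-response curve shows a full or clear partial loss of cell viability, called from curve shape rather than a numeric limit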;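 also: potency is read from the fitted curve at half-maximal effect; cells exposed to compound for 40 hours at 37 °C before reading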); details: qHTS
Outline: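 Luminescent ATP read-out (CellTiter-Glo, 20 min RT) after 40 hr compound exposure at 37 °C in complete medium. Signal normalized to DMSO (basal) and 100 uM tamoxifen (100% inhibition); concentration-response fitted with the standard Hill equation to give AC50.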

[3] = Cell Viability - SK-N-SH (AID 435; calls by dose curve;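 also: potency is read from the fitted curve at half-maximal effect; compound exposure lasted 40 h at 37 °C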); details: SK-N-SH neuroblastoma cell viability qHTS
Outline: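 CellTiter-Glo ATP luminescence, 20 min RT read; cells pre-plated 5 hr, compound 40 hr at 37 °C, 1500 cells/well, complete medium. Normalized DMSO = 0, 100 uM tamoxifen = 100% inhibition; Hill-fit AC50.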

[4] = Cell Viability - SH-SY5Y (AID 544); details: SH-SY5Y neuroblastoma cell viability; viability change, negative = cytotoxic: at 92.2 µM (top of the series);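 also: cells exposed to compound for 40 hours; nearly all actives have a fitted effect of over 55% in size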
Outline: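 Cytotoxicity measured via ATP-dependent luciferase luminescence (CellTiter-Glo) following 40 h, 37 °C exposure of 1500 SH-SY5Y cells per well. Concentration-response data were fitted with the standard Hill equation to give AC50.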

[5] = target: Cytochrome P450 3A4 (Homo sapiens) (UniProt P08684); experiment: qHTS Assay for Inhibitors and Substrates of Cytochrome P450 3A4 (AID 884); details: recombinant CYP3A4, Luciferin-PPXE luminescence; series mostly up to 57.1 µM; also: nearly all actives have a fitted effect of over 50% in size; also: potency is read from the fitted curve at half-maximal effect
Cytochrome P450 3A4 (Homo sapiens), sequence (P08684 whole entry, looked up): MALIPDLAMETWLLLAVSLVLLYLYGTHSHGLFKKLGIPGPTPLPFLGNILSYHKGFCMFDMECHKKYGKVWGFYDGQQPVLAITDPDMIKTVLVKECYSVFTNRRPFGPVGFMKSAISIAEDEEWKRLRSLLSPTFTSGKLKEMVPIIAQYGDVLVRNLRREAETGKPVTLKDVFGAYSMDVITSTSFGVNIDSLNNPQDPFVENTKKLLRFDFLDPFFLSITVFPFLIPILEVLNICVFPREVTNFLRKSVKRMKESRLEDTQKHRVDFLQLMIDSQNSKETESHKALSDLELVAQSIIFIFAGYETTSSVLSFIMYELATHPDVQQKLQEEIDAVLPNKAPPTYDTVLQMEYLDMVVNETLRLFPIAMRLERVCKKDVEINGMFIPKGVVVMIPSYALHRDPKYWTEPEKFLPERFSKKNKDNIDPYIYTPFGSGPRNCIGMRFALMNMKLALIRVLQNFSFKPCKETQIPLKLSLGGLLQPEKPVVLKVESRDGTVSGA
Outline: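 Luminescent readout of luciferin produced by CYP3A4 (20 nM) dealkylation of Luciferin-PPXE, 25 uM (its KM). NADPH-driven reaction ran 60 min at RT after 10 min compound preincubation; data scaled to 57 uM ketoconazole as 100% inhibition.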

[6] = MultiTox-Fluor Cytotoxicity Assay - LYMP1-002 - Dead Cells (AID 960); details: LYMP1-002 lymphoblastoid cells, dead-cell protease fluorescence; series mostly up to 46.1 µM; also: nearly all actives have a fitted effect of over 60% in size
Outline: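 Dead-cell fluorescence (Ex/Em 485/520) after 16 h compound exposure at 37 C of LYMP1-002 lymphoblastoid cells in complete medium; AC50 by Hill equation, with data scaled between DMSO and 15 uM tetraoctylammonium bromide.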

[7] = Cell Viability - LYMP2-015 (AID 971); details: LYMP2-015 lymphoblastoid cell viability; series mostly up to 92.2 µM; also: nearly all actives have a fitted effect of over 55% in size
Outline: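 Cytotoxicity readout: decrease in intracellular ATP (CellTiter-Glo luminescence) in 2500 LYMP2-015 lymphoblastoid cells/well after 24 h compound exposure at 37 C. Concentration-response data fitted with the standard Hill equation to give AC50.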

[8] = Cell Viability - LYMP2-010 (AID 981); details: LYMP2-010 lymphoblastoid cell viability, qHTS; series mostly up to 92.2 µM;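 also: cells exposed to compound for 24 hours at 37 °C; nearly all actives have a fitted effect of over 55% in size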
Outline: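 CellTiter-Glo ATP luminescence measured cytotoxicity after 24 h compound exposure at 37 C. LYMP2-010 cells were seeded at 2500/well, with tetraoctylammonium bromide as control; concentration-response curves gave AC50 values by the Hill equation.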

[9] = target: Vitamin D3 receptor (Homo sapiens) (UniProt P11473); experiment: qHTS assay for small molecule agonists of vitamin D receptor signaling (AID 588543; calls by dose curve); details: HEK293T VDR-UAS-bla, beta-lactamase ratio, 16 h; series mostly up to 76.8 µM
Vitamin D3 receptor (Homo sapiens), sequence (P11473 whole entry, looked up): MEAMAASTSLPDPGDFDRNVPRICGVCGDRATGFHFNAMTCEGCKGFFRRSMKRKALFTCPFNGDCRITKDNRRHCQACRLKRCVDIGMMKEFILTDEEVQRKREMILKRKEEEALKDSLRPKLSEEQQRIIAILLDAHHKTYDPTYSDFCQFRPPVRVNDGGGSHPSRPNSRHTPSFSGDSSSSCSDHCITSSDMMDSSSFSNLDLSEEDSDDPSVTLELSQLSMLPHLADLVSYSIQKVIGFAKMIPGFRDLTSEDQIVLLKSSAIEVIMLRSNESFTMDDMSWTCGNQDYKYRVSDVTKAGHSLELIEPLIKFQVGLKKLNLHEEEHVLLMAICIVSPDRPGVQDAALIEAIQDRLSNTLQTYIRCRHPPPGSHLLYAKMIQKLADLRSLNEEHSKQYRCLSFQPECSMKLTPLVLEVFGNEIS
Outline: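 β-lactamase reporter, VDR-UAS-bla HEK293T, agonist mode. Cells plated 5 h at 37 °C, compound titration 16 h at 37 °C, CCF4 dye 2 h RT, ratio 460/530 nm. Hill fit → EC50, efficacy vs 50 nM 1α,25-(OH)2D3.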

[10] = qHTS assay for small molecule agonists of retinoid X receptor alpha signaling (AID 588544); details: HEK293T RXRa-UAS-bla, beta-lactamase reporter, 18 h; 530 nm emission
[11] = target: Thyroid hormone receptor beta (Homo sapiens) (UniProt P10828); experiment: qHTS assay for small molecule agonists of thyroid hormone receptor beta signaling (AID 588545; calls by dose curve); details: TR-UAS-bla GripTite HEK 293, beta-lactamase ratio, agonist mode, 18 h; series mostly up to 76.7 µM
Thyroid hormone receptor beta (Homo sapiens), sequence (P10828 whole entry, looked up): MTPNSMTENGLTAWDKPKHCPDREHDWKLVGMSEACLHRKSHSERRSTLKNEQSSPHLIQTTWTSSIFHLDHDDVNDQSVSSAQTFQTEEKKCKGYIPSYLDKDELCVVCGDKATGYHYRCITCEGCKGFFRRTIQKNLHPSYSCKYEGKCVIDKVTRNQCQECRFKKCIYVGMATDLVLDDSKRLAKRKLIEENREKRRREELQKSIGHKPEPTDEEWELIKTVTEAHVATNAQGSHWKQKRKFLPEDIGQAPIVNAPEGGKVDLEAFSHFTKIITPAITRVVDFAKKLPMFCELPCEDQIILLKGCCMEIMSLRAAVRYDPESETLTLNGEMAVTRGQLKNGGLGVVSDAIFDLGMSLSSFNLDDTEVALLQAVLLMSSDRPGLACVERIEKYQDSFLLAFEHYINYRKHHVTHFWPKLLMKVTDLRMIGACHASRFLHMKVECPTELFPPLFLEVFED
Outline: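 TR-UAS-bla-GripTite HEK 293 cells in medium with 2% charcoal/dextran FBS, 0.1 mM NEAA and 1 mM sodium pyruvate were treated with titrated compounds for 18 hrs at 37 C. Beta-lactamase reporter was read with CCF4 dye (ex 405, em 460/530 nm); EC50 from Hill fits.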

[12] = qHTS assay for small molecule activators of the p53 signaling pathway (AID 651743; active = well fitted activation curve with a large enough effect in the signal ratio, not every such curve was filed as active; the % refers to the signal ratio); details: HCT-116 p53RE-bla, beta-lactamase FRET ratio, 16 h; activation: stronger effect = higher value
Outline: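 Agonist-mode quantitative HTS in HCT-116 cells carrying a p53-response-element beta-lactamase reporter; 16 h compound treatment at 37 C, then FRET substrate loading for 2 h at room temperature and fluorescence read.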

[13] = qHTS assay for small molecule activators of the nuclear factor-kappa B (NF-kB) signaling pathway (AID 651749; active = well fitted activation curve with a large enough effect in the signal ratio; the % refers to the signal ratio); details: NF-kB-bla ME-180 cells, beta-lactamase FRET ratio, 16 h; stronger effect = higher value
Outline: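 Human ME-180 cervical cells with an NF-kB-bla construct; compounds added via 23 nL pin transfer, DMSO as vehicle; incubation 16 hr. Reporter activity measured by FRET disruption.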

[14] = qHTS assay for small molecule disruptors of the mitochondrial membrane potential - 1 hr assay (AID 651754; calls by dose curve; also: nearly all actives have a fitted effect of over 35% in size); details: series mostly up to 92.2 µM
Outline: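 Mitochondrial potential in living HepG2 cells after 1 hr compound treatment at 37C was read with Mito-MPS dye added for a further 30 min. Red aggregate and green monomer fluorescence were measured; loss of potential leaves dye as cytoplasmic monomers.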

[15] = target: Nuclear receptor ROR-gamma (Homo sapiens) (UniProt P51449); experiment: qHTS assay for small molecule antagonists of the retinoid-related orphan receptor gamma (ROR-gamma) signaling pathway (AID 651802); details: ROR-gamma antagonist cell reporter assay; series mostly up to 92.2 µM;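 also: CHO cells with doxycycline-induced ROR-gamma expression; luciferase reporter luminescence driven by ROR response element; nearly all actives have a fitted effect of over 60% in size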
Nuclear receptor ROR-gamma (Homo sapiens), sequence (P51449 whole entry, looked up): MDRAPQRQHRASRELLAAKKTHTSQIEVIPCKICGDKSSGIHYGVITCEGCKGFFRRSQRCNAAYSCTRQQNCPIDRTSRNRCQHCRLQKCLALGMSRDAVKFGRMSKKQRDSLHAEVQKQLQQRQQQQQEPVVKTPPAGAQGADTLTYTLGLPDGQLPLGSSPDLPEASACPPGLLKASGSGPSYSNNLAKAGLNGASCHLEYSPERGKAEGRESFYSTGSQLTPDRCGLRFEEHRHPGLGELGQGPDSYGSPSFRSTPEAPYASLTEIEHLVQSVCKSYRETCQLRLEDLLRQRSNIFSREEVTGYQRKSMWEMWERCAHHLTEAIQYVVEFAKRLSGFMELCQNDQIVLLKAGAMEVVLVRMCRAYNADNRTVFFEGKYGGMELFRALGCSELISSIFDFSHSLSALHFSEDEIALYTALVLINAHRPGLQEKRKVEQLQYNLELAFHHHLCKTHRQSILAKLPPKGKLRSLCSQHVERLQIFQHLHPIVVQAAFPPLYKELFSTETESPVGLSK
Outline: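 Luminescence (One-Glo, 30 min RT) measured 16 h after compound addition and doxycycline induction at 37C. Reporter: RORE-luciferase under TET-inducible ROR-gamma in CHO cells.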

[16] = qHTS assay for small molecule agonists of the antioxidant response element (ARE) signaling pathway measured by Nrf2-dependant transcriptional activity (AID 720636; active = well fitted curve in the direction sought with a large enough effect in the repeat runs; an effect the other way counts as inactive or inconclusive); details: ARE-luc HepG2, Nrf2 luciferase reporter, 16 h; series mostly up to 92.4 µM
Outline: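 Quantitative HTS format in HepG2 cells stably expressing an ARE-luciferase reporter; 16 hr compound treatment at 37 C, luciferase signal detected with ONE-Glo.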

[17] = qHTS assay for small molecule antagonists of the retinoid-related orphan receptor gamma (ROR-gamma) signaling pathway - cell viability counter screen (AID 720652; active = well fitted curve in the direction sought with a large enough effect in the repeat runs; an effect the other way counts as inactive or inconclusive;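 also: CHO reporter cells with doxycycline-induced ROR-gamma expression; compound exposure lasted 16 hr before ATP read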); details: RORgamma reporter cell line viability counter screen; series mostly up to 92.2 µM
Outline: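 Cytotoxicity counter screen: intracellular ATP (CellTiter-Glo luminescence) measured in the doxycycline-induced CHO RORE-luciferase reporter line after 16 hr compound exposure at 37 C, 5% CO2.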

[18] = qHTS assay for small molecule activators of the human pregnane X receptor (PXR) signaling pathway (AID 720659; call rule not given here); details: DPX-2 HepG2 CYP3A4-luciferase, 24 h; series mostly up to 92.3 µM
[19] = target: Glucocorticoid receptor (Homo sapiens) (UniProt P04150); experiment: qHTS assay for small molecule agonists of glucocorticoid receptor signaling (AID 588532; active = well fitted curve in the direction sought with a large enough effect in the signal ratio, with a control signal flat; the % refers to the signal ratio); details: HeLa MMTV-bla, beta-lactamase ratio, agonist, 18 h; stronger effect = higher value; percent of dexamethasone control, DMSO zero
Glucocorticoid receptor (Homo sapiens), sequence (P04150 whole entry, looked up): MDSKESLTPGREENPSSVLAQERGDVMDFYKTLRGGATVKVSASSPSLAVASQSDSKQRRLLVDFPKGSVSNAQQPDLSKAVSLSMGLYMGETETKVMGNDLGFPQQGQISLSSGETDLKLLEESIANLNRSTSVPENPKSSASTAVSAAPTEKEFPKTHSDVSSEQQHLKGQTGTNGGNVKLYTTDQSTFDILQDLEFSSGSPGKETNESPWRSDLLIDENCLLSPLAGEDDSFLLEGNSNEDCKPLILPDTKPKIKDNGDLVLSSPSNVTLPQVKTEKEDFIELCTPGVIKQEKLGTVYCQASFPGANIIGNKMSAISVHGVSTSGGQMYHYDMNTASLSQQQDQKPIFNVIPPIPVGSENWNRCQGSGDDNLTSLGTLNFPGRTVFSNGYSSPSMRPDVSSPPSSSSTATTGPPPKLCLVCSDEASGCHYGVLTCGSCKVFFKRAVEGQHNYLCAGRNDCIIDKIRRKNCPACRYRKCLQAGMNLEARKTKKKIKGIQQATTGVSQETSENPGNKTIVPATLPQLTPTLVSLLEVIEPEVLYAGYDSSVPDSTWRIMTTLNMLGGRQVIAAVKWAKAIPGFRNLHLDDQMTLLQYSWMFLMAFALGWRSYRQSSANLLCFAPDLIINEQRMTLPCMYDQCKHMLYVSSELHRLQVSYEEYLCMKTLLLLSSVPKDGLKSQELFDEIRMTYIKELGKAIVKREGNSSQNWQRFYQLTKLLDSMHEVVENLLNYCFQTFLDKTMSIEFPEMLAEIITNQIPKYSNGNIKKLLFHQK
Outline: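 Stimulation of a glucocorticoid response element-driven beta-lactamase gene was measured in HeLa cells. Responses were scaled between DMSO basal and 0.1 uM dexamethasone, then fitted for half-maximal stimulation.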

[20] = target: Voltage-gated inwardly rectifying potassium channel KCNH2 (Homo sapiens) (UniProt Q12809); experiment: qHTS Assay for Small Molecule Inhibitors of the Human hERG Channel Activity (AID 588834); details: U2OS BacMam hERG, FluxOR thallium flux fluorescence; series mostly up to 92.2 µM;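 also: lower thallium flux fluorescence means stronger hERG block; nearly all actives have a fitted effect of over 50% in size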; also: potency is read from the fitted curve at half-maximal effect
Voltage-gated inwardly rectifying potassium channel KCNH2 (Homo sapiens), sequence (Q12809 whole entry, looked up): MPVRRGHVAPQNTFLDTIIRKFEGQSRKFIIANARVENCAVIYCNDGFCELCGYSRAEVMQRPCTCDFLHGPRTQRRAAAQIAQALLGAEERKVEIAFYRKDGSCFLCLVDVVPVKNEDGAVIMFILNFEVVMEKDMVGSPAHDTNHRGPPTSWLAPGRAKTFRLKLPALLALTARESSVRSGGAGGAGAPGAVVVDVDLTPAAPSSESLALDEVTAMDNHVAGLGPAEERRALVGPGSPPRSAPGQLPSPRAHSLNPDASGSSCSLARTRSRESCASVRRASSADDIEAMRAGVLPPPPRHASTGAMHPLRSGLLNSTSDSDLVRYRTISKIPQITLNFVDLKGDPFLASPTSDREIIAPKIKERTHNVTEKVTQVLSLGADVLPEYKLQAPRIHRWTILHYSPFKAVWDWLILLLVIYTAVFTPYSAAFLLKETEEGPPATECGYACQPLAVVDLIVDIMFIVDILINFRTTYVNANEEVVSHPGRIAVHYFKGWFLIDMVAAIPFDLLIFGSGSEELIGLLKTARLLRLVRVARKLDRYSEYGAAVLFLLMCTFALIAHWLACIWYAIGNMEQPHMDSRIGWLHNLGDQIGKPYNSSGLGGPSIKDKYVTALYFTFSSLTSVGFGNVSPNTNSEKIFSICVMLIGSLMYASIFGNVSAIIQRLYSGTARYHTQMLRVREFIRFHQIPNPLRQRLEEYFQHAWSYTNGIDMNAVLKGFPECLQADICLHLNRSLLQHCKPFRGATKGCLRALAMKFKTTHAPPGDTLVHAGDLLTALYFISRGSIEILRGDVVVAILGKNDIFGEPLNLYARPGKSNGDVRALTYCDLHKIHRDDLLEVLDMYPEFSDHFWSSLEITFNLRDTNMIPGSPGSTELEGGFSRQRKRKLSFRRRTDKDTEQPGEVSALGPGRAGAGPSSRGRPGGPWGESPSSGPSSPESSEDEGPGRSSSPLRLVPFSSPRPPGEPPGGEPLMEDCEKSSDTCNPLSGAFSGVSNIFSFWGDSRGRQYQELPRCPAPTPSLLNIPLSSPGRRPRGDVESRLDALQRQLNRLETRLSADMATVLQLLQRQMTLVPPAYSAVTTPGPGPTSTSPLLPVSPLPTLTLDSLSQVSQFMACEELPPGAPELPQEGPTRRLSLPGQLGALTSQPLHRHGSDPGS
Outline: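 Thallium-flux (FluxOR) read-out on FDSS: fluorescence read 10 s before and 2 min after stimulation buffer. hERG-BacMam-transduced U2OS cells, compound exposure about 10 min. AC50 by standard Hill equation.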

SMILES	Potency [1]	Potency [2]	Potency [3]	Potency [4]	Potency [5]	Potency [6]	Potency [7]	Potency [8]	Potency [9]	max response [10]	Potency [11]	activation [12]	activation [13]	Potency [14]	Potency [15]	Potency [16]	Potency [17]	outcome [18]	activation [19]	Potency [20]
CCCCOC(=O)COc1ccc(Cl)cc1Cl	> 92 µM (inactive)	> 92 µM (inactive)	> 92 µM (inactive)	inactive	inactive	inactive	inactive	inactive	inactive	4.2% and -8.56%	inactive	-0.84% (inactive) and -2.7% (inactive)	1.36% (inactive) and -1.12% (inactive)	inactive	inactive	inactive	inactive	inactive	–	–
CCCCNCC	> 92 µM (inactive)	> 92 µM (inactive)	> 92 µM (inactive)	inactive	inactive	inactive	inactive	inactive	–	-3.36%	–	–	–	inactive	inactive	inactive	inactive	inactive	-12.1% (inactive)	–
C/C(Cl)=C/CCl	> 92 µM (inactive)	> 92 µM (inactive)	> 92 µM (inactive)	inactive	inactive	–	inactive	inactive	–	-5.41%	inactive	-4.9% (inactive)	–	inactive	inactive	inactive	inactive	inactive	–	inactive
Cc1c(N)cccc1Cl	> 92 µM (inactive)	> 92 µM (inactive)	> 92 µM (inactive)	inactive	inactive	inactive	inactive	inactive	inactive	8.41%	inactive	-0.236% (inactive)	0.113% (inactive)	inactive	inactive	inactive	inactive	inactive	-4.07% (inactive)	inactive
O=C(OCc1ccccc1)c1ccccc1O	> 92 µM (inactive)	> 92 µM (inactive)	> 92 µM (inactive)	inactive	inactive	–	inactive	inactive	inactive	-8.01% and -0.712%	inactive	1.07% (inactive) and -2.52% (inactive)	-0.301% (inactive) and -2.68% (inactive)	inactive	inactive	inactive	inactive	inactive	-2.46% (inactive) and -9.77% (inactive)	39.8 µM (active)
CCOC(=O)C1OC1c1ccccc1 (stereo unspecified)	> 92 µM (inactive)	> 92 µM (inactive)	> 92 µM (inactive)	inactive	inactive	inactive	inactive	inactive	inactive	2.55%	inactive	6.05% (inactive)	0.437% (inactive)	inactive	inactive	inactive	inactive	inactive	–	–
COc1cc(-c2ccc(N=C=O)c(OC)c2)ccc1N=C=O	> 92 µM (inactive)	> 92 µM (inactive)	> 92 µM (inactive)	inactive	12.6 µM (active)	inactive	inactive	inactive	inactive	-18.6%	inactive	–	–	–	–	inactive	inactive	inactive	–	inactive
c1ccncc1	> 92 µM (inactive)	> 92 µM (inactive)	> 92 µM (inactive)	inactive	inactive	inactive	inactive	inactive	inactive	1.38%	inactive	-0.205% (inactive)	0.644% (inactive)	inactive	inactive	inactive	inactive	inactive	–	inactive
Cc1cccnc1	> 92 µM (inactive)	> 92 µM (inactive)	> 92 µM (inactive)	inactive	inactive	inactive	inactive	inactive	inactive	9.82%	–	–	-0.701% (inactive)	inactive	inactive	inactive	inactive	inactive	–	inactive
CCC(Cl)CC(Cl)C(Cl)C(Cl)C(Cl)C(C)Cl (stereo unspecified)	> 92 µM (inactive)	> 92 µM (inactive)	> 92 µM (inactive)	inactive	inactive	–	inactive	inactive	–	-26.2%	inactive	–	0.226% (inactive)	inactive	–	inactive	–	–	4.73% (inactive)	–
c1ccc(CSCc2ccccc2)cc1	> 92 µM (inactive)	> 92 µM (inactive)	> 92 µM (inactive)	inactive	inactive	inactive	inactive	inactive	inactive	-16.6%	inactive	-0.938% (inactive)	-0.1% (inactive)	inactive	inactive	inactive	inactive	inactive	-4.65% (inactive)	–
CCCC(=O)OC(=O)CCC	> 92 µM (inactive)	> 92 µM (inactive)	> 92 µM (inactive)	inactive	inactive	inactive	inactive	–	–	16.4% and -19.3%	inactive	0.746% (inactive) and 0.239% (inactive)	0.205% (inactive) and -0.934% (inactive)	inactive	inactive	inactive	inactive	inactive	–	inactive
